Results: PubChem BioAssay (EPA / NIEHS)
Several values for one entry are separate records, joined by “and”; a condition that tells them apart may be missing. Equal entries are not always repeated. The source holds several records for some structures; these can differ, active in one and inactive in another. Activity calls are given as the source filed them. How the source made its calls: active means hit-call score of the fitted dose curve at least 0.9, where 1 is the maximum; inactive means score below 0.9.

Key:
[1] = read-out: Interleukin-8 (IL8), CXCL8 (gene 3576); assay: BSK_MyoF_IL8: BioMAP Diversity Plus: MyoF Assay for Interleukin-8 (IL8) Biomarker Activity (AID 2284261); conditions: primary human lung fibroblasts
How it was run: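 IL-8 quantified by ELISA after 24 h compound exposure of primary human lung fibroblasts. SRB staining of parallel cultures flagged cytotoxicity; DMSO served as baseline.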

CD90, THY1 (gene 7070) = assay: BSK_BF4T_CD90: BioMAP Diversity Plus: BF4T Assay for CD90 Biomarker Activity (AID 2284262); conditions: primary human bronchial epithelial cells with fibroblasts
How it was run: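 Co-culture of human bronchial epithelial cells and dermal fibroblasts, 24 h compound exposure. Cell-surface CD90 measured by ELISA relative to DMSO; parallel SRB total-protein staining for cytotoxicity.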

[2] = read-out: Interleukin-8 (IL8), CXCL8 (gene 3576); assay: BSK_BF4T_IL8: BioMAP Diversity Plus: BF4T Assay for Interleukin-8 (IL8) Biomarker Activity (AID 2284263); conditions: primary human bronchial epithelial cells with fibroblasts
Method: BSK_BF4T is a cell-based, multiplexed-readout assay that uses bronchial epithelial cells and dermal fibroblasts, a human vascular primary cell, with measurements taken at 24 hours after chemical dosing in a microplate: 96-well plate.BSK_BF4T_IL8 is an assay component measured in the BSK_BF4T assay. It measures IL-8 antibody related to regulation of gene expression using ELISA technology.Data from the assay component BSK_BF4T_IL8 was analyzed at the endpoint, BSK_BF4T_IL8, in the positive analysis fitting direction relative to DMSO as the negative control and baseline of activity. Using a type of binding reporter, gain or loss-of-signal activity can be used to understand protein changes. […]
The levels of cell surface (or secreted, indicated by the prefix "s") biomarker endpoints were measured by ELISA. Overt cytotoxicity to cells in confluent adherent cultures (all systems other than the BT system) was assessed by measuring total protein levels using sulforhodamine B (SRB) staining in parallel cultures at the time of biomarker measurements, indicated as SRB endpoints. For proliferation assays for adherent cell types, individual cell types are cultured at sub-confluence and relative cell numbers quantified by SRB staining at time points optimized for each system (48 h: 3C and CASM3C systems; 72 h: BT and HDF3CGF systems; 96 h: SAg system). […] Plates were read after 6 h.

[3] = read-out: Interleukin-1 alpha (IL1a), IL1A (gene 3552); assay: BSK_BF4T_IL1a: BioMAP Diversity Plus: BF4T Assay for Interleukin-1 alpha (IL1a) Biomarker Activity (AID 2284264); conditions: primary human bronchial epithelial cells with fibroblasts
How it was run: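 Human bronchial epithelial cells co-cultured with dermal fibroblasts, dosed and read at 24 h. Secreted/surface IL-1α quantified by ELISA; gain-of-signal fitted relative to DMSO baseline. Parallel SRB total-protein staining tracked cytotoxicity.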

Decorin, DCN (gene 1634) = assay: BSK_MyoF_Decorin: BioMAP Diversity Plus: MyoF Assay for Decorin Biomarker Activity (AID 2284265); conditions: primary human lung fibroblasts
How it was run: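 Decorin protein was quantified by ELISA 24 h after chemical addition to primary human lung fibroblasts and analysed as increase over DMSO. Cytotoxicity was tracked in parallel cultures by SRB total-protein staining read at 560 nm.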

KRT18 (gene 3875) = assay: BSK_BF4T_Keratin818: BioMAP Diversity Plus: BF4T Assay for Keratin 818 Biomarker Activity (AID 2284266); conditions: primary human bronchial epithelial cells with fibroblasts
How it was run: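 Co-culture of human bronchial epithelial cells and dermal fibroblasts, chemical exposure 24 h. Keratin 8/18 measured by ELISA; positive-direction fit vs DMSO. SRB total protein run in parallel cultures for cytotoxicity.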

[4] = BSK_MyoF_SRB: Viability Assessment in the BioMAP Diversity Plus: MyoF Assay (AID 2284267); conditions: primary human lung fibroblasts;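 further: total protein by SRB absorbance in parallel cultures as cytotoxicity measure; cells assessed 24 h after compound addition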
How it was run: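 Human lung fibroblasts, 24 h after chemical dosing; total protein measured by 0.1% sulforhodamine B staining after 10% TCA fixation, read at 560 nm, fitted relative to DMSO baseline.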

[5] = read-out: Matrix Metallopeptidase 1 (MMP1), MMP1 (gene 4312); assay: BSK_MyoF_MMP1: BioMAP Diversity Plus: MyoF Assay for Matrix Metallopeptidase 1 (MMP1) Biomarker Activity (AID 2284268); conditions: primary human lung fibroblasts
How it was run: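 Human lung fibroblasts (MyoF system) exposed to chemical for 24 h in 96-well format; MMP1 biomarker quantified by ELISA, with activity fitted in the positive direction relative to DMSO baseline.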

[6] = read-out: TIMP metallopeptidase inhibitor 1 (TIMP1), TIMP1 (gene 7076); assay: BSK_MyoF_TIMP1: BioMAP Diversity Plus: MyoF Assay for TIMP metallopeptidase inhibitor 1 (TIMP1) Biomarker Activity (AID 2284269); conditions: primary human lung fibroblasts
How it was run: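 Fibroblasts from human lung are dosed with chemical, cultured 24 h, and assayed for TIMP-1 by ELISA. Increases over the DMSO baseline are scored, with SRB total-protein staining run in parallel for cytotoxicity.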

[7] = read-out: Matrix Metallopeptidase 1 (MMP1), MMP1 (gene 4312); assay: BSK_BF4T_MMP1: BioMAP Diversity Plus: BF4T Assay for Matrix Metallopeptidase 1 (MMP1) Biomarker Activity (AID 2284270); conditions: primary human bronchial epithelial cells with fibroblasts
How it was run: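 Co-culture of human bronchial epithelial cells and dermal fibroblasts; MMP-1 levels measured by ELISA 24 hours after chemical dosing, relative to DMSO. Cytotoxicity checked in parallel cultures by SRB total-protein staining.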

Measured: AC50

O=C(O)C(F)(F)C(F)(F)C(F)(F)C(F)(F)C(F)(F)C(F)(F)C(F)(F)F
inactive: all assays above

O=S(=O)(O)C(F)(F)C(F)(F)C(F)(F)C(F)(F)C(F)(F)C(F)(F)C(F)(F)C(F)(F)F
inactive: all assays above

ClC1C(Cl)C(Cl)C(Cl)C(Cl)C1Cl (stereo unspecified)
active: [4] 18.6 µM and 726 nM | [5] 8.25 µM and 6.92 µM and 292 nM
inactive: [1] | Decorin, DCN (gene 1634) | [4] | [6]
